# Measured values: PubChem BioAssay AID485346 (Sanford-Burnham Center for Chemical Genomics, 2010)
# The whole screen tested about 330,000 compounds, of which about 10,000 (3%) were called active. What follows is part of a selection rich in actives, with near analogues and random picks from the rest. Unmarked numbers belong to inactive results.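 How the source made its calls: active means inhibition of at least 50% at 8 µM in the primary screen; inactive means the rest.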
# Target: Protein Mdm4 (Homo sapiens) + E3 ubiquitin-protein ligase Mdm2 (Homo sapiens) (UniProt O15151+Q00987)
# Assay: disruptors of Mdm2/MdmX RING complex – cell-based, luminescence, split luciferase, SaOS-2, uHTS, primary screen (AID 485346)
# Settings: SaOS-2 split-luciferase Mdm2/MdmX complementation, at 8 µM, active compounds read high
# Protein Mdm4 (Homo sapiens) + E3 ubiquitin-protein ligase Mdm2 (Homo sapiens), sequence (O15151 whole entry, looked up): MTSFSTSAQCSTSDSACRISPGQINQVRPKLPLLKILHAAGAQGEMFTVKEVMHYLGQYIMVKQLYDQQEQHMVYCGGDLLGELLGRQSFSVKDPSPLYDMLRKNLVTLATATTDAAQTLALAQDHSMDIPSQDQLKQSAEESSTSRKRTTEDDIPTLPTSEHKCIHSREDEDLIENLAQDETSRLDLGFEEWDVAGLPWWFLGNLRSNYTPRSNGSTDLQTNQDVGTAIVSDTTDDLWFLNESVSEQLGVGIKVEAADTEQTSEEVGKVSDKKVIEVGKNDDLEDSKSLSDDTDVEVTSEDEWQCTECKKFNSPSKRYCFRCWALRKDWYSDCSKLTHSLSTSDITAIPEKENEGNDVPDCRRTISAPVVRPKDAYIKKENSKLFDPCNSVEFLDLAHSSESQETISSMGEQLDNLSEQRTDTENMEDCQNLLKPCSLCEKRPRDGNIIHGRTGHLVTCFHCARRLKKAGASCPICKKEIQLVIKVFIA
# Protein Mdm4 (Homo sapiens) + E3 ubiquitin-protein ligase Mdm2 (Homo sapiens), sequence (Q00987 whole entry, looked up): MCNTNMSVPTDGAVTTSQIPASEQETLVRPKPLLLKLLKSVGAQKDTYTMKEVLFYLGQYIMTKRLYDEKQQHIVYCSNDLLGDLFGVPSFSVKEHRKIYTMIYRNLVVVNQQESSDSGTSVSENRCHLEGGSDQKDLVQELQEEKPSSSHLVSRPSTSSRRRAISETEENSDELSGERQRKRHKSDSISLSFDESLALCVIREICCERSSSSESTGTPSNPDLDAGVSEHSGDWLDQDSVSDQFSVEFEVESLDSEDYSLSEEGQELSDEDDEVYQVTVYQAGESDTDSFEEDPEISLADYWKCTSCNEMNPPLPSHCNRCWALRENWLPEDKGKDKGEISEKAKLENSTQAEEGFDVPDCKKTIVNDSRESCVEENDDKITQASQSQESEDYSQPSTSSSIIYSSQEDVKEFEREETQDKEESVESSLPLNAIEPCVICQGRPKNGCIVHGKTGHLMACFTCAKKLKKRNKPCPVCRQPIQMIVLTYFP
row,SMILES,inhibition
1,Cc1ccc2c(C)c(C(=O)N(C)CCC3CCCCO3)oc2c1C (configuration not stated),27.9%
2,Cc1c(NC(=O)CCC2CCCCC2)cc(C(=O)N2CCOCC2)cc1[N+](=O)[O-],-15.2%
3,COCCNC(=O)C(OC(=O)c1cccs1)c1ccc(F)cc1 (configuration not stated),4.05%
4,O=C(NCCCO)c1cc2c([nH]c3ccccc32)c(-c2ccc(F)cc2)n1,40.9%
5,COc1ccc(-c2c(NC(=O)c3ccco3)oc3ccc(Cl)cc3c2=O)cc1,-18.1%
6,O=C1[C@H]2[C@@H](c3ccc(F)cc3)N3C(=O)N(c4ccc(C(F)(F)F)cc4)C(=O)[C@@]3(Cc3ccccc3)[C@H]2C(=O)N1C1CCCCC1,95.3% (active)
7,N=c1c2c(-c3ccccc3)c(-c3ccccc3)n(Cc3ccccc3)c2ncn1CCCO,57.2% (active)
8,COc1ccc(CNC(=O)C(c2ccc(O)cc2)N(Cc2ccco2)C(=O)c2snc(C(N)=O)c2N)cc1 (configuration not stated),54.5% (active)
9,CCOC(=O)Cn1c2c(c(-c3ccccc3OC)cc1=O)CCCC2,-13.8%
10,CCOC(=O)C(C)n1nc(-c2ccccc2)c2ccccc2c1=O (configuration not stated),7.24%
11,CSc1nc2c(c(=O)[nH]1)C(c1cccc(Cl)c1Cl)CC(=O)N2 (configuration not stated),-2.71%
12,CCOc1ccc(NC(=O)CSc2nncn2C)cc1,6.1%
13,O=C(COC(=O)CNC(=O)C1CCCCC1)NCc1ccccc1,17.1%
14,COc1cc(N)c(Cl)cc1C(=O)OCC(=O)c1ccc2c(c1)NC(=O)CO2,18.8%
15,Cc1ccc(C(=O)NNc2ncnc3ccccc23)cc1,-48.9%
16,Cc1csc(=O)n1CCC(=O)OCC(=O)NNC(=O)c1ccc(Br)cc1,8.79%
17,CCOc1ccc(-n2c(O)c(/C=N/c3ccnn3Cc3ccncc3)c3ccccc3c2=O)cc1,2.6%
18,C=CCOc1ccc(/C=C2\SC(=S)N(CCC(=O)O)C2=O)cc1,42%
19,O=C(Nc1cnn(Cc2ccc(Cl)cc2)c1)C1CCCC1,20.2%
20,O=C(c1nnc(-c2ccc(Cl)cc2)o1)C1CCCC1,-34.3%
21,COc1ccc(-c2nc3cc(C)ccn3c2NC2CCCCC2)cc1SC1CCCCC1,92.7% (active)
22,Cc1nc2ccccc2nc(=O)c1NNc1ccc([N+](=O)[O-])cc1,-2.46%
23,CCOC(=O)N1CCN(C(=O)c2ccc(S(=O)(=O)Nc3cccc(C(F)(F)F)c3)cc2)CC1,5.75%
24,Cc1cc([N+](=O)[O-])c(-c2ccc(/C=N/n3cnnc3)o2)cc1Cl,26.5%
25,CCOc1ccc(-n2c(O)c(/C=N/Nc3nc(C)cc(C)n3)c3ccccc3c2=O)cc1,65.3% (active)
26,COc1cc(OC)c(S(=O)(=O)Nc2ccccc2C(=O)O)cc1S(=O)(=O)Nc1ccccc1C(=O)O,13.2%
27,N#Cc1c(NC(=O)CSc2nc3ccccc3c(=O)n2Cc2ccco2)sc2c1CCCC2,54.1% (active)
